Screening results as filed in PubChem.
ADAM10 inh: inhibits human ADAM10 | recombinant ADAM10, EDANS/DABCYL FRET peptide cleavage, 3 h | 370,000 compounds, 0.62% hits | inhibition, % at 7 µM | O14672;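 active = inhibition above a per-campaign cutoff equal to the mean of compounds falling between control-based bounds plus 3 SD, cut at about 20% in these data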;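 note: 0% = DMSO wells while the 100% control is not disclosed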
MPTP block: blocks calcium-induced mitochondrial swelling | inhibition, % at 10 µM | AID 602449 | 360,000 compounds, 1.4% hits | isolated mouse mitochondria, Ca2+ swelling absorbance, 30 min;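 active = inhibition of 50% or more, scaled per plate between neutral and stimulator controls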;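 note: 0% = DMSO wells given calcium and 100% = 1 mM EGTA wells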
ADAM17 inh: inhibits human ADAM17; P78536; recombinant ADAM17, EDANS/DABCYL FRET peptide cleavage; inhibition, % at 6.95 µM; 370,000 compounds, 0.83% hits;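 active = inhibition above the mean of compounds lying between control limits plus 3 SD, set per campaign, cut at about 8.5% in these data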;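 note: 0% = DMSO-only wells as the low control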
proKLK7 act: activates the human kallikrein-7 zymogen. P49862. purified proKLK7, EDANS-DABCYL substrate fluorescence; 100% is mature enzyme control, 0% vehicle. activation, % at 7 µM. 370,000 compounds, 0.9% hits;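 active = activation above the mean of all tested compounds plus 3 SD, computed per campaign excluding outliers beyond control limits, cut at about 13% in these data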
Target sequence (P49862 whole entry, looked up): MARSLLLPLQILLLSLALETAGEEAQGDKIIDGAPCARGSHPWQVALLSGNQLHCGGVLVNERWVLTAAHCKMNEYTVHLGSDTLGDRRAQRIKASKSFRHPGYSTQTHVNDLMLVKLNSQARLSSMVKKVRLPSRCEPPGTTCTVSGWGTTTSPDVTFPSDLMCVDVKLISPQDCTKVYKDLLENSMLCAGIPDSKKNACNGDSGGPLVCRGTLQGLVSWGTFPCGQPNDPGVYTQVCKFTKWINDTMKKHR
rCAG RNA binder: r(CAG) repeat RNA binding; TO-PRO-1 dye displacement fluorescence; inhibition, % at 3 µM; 370,000 compounds, 1.3% hits; AID 651821;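 active = inhibition above the plate cutoff, the mean of all test compounds on that plate plus 3 SD, cut at about 35% in these data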;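 note: 0% = DMSO alone and 100% = 100 µM mitoxantrone as full dye displacement; higher means more dye released from RNA so lower well fluorescence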
Pemphigus Ab inh: blocks pemphigus antibody binding to human desmoglein-3; 310,000 compounds, 0.48% hits; binding (percent of control), % at 10 µM; P32926; AID 588358; DSG3-coupled beads, scFv-anti-DSG3-GFP binding, flow cytometry; active compounds read low;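 active = binding more than 3 SD below its plate's average and above zero; inconclusive = below that plate limit but binding exactly zero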;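 note: hits lower antibody fragment binding to DSG3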
ADAM10 counter: ADAM10 inhibition, counter-screen for ADAM17 exosite hits. AID 743256. 2,900 compounds, 47% hits. shares compounds with ADAM17 inh. inhibition, % at 6.95 µM. recombinant ADAM10, EDANS/DABCYL FRET peptide cleavage, 3 h;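 active = mean inhibition over the triplicate runs exceeds the activity threshold set in the earlier primary screen, cut at about 20% in these data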;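 note: 0% = DMSO wells and 100% = marimastat wells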
ADAM17 confirm: confirmation of inhibitors of human ADAM17 | shares compounds with ADAM17 inh | recombinant ADAM17, EDANS/DABCYL QFRET peptide cleavage | inhibition, % at 6.95 µM | 2,900 compounds, 65% hits;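 active = mean inhibition across replicates above the hit cutoff set in the primary screen, cut at about 8.5% in these data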;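 note: 0% = DMSO wells and 100% = marimastat wells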
* marks the source's active call; other numbers are inactive results; i = inactive; ? = inconclusive; . = no result given. The list is not random: actives were taken first. Their share in the collection is about 4.7%.

SMILES | ADAM10 inh | MPTP block | ADAM17 inh | proKLK7 act | rCAG RNA binder | Pemphigus Ab inh | ADAM10 counter | ADAM17 confirm
CCc1ccc(NC(=O)COC(=O)/C=C/c2ccco2)cc1 | 5 | 1 | 11* | 0 | 16 | 112 | 2 | 4
CCOC(=O)c1c(NC(=O)CSc2c[nH]c3ccccc23)sc2c1CCCC2 | 9 | 2 | 9.7* | -2 | 15 | 90 | 24* | 17*
CN(C)S(=O)(=O)c1cc([N+](=O)[O-])ccc1N1CCCCCC1 | 13 | 0 | 10* | 0 | -3 | 100 | 18 | 11*
O=C(Nc1nnc([C@@H]2C[C@H](O)[C@@H](CO)O2)s1)Nc1ccc(F)cc1F | 5 | 0 | 10* | 0 | 1 | . | 2 | 2
COc1cccc(Sc2nc(-c3ccccc3)ncc2S(C)(=O)=O)c1 | 5 | 1 | 2 | 0 | 4 | 91 | . | .
CCOc1ccc(N(CC(=O)NN=C2CCN(C)CC2)S(C)(=O)=O)cc1 | 12 | -1 | 8.7* | 0 | 1 | 99 | -3 | -1
O=C1C(Cc2ccccc2)NC(=S)N1c1ccccc1 (stereo not given) | 13 | 3 | 10* | -1 | 2 | 102 | -2 | 2
Cn1c(=O)c2cc(NC(=O)NCCc3ccccc3)ccc2n1Cc1cccc(C(F)(F)F)c1 | i | 6 | -444 | -22 | 2 | . | . | .
O=C(NCCCc1ccccc1)c1cccc([N+](=O)[O-])c1 | -6 | 0 | -3 | 0 | 2 | 89 | . | .
COC(=O)c1ccccc1S(=O)(=O)N1CCC(C(=O)Nc2ccccc2N2CCOCC2)CC1 | -3 | 0 | 1 | 0 | 0 | 101 | . | .
CC(C)N1C(=O)c2ccccc2NC(=O)C1C(=O)NCc1ccccc1 (stereo not given) | -17 | 0 | -4 | 1 | 0 | . | . | .
CCCCCCn1c(=O)n2n(c1=O)[C@@H]1CN(S(=O)(=O)c3ccc(C)cc3)C[C@]1(O)[C@@H](OC(=O)NC1CC1)C2 | 3 | -1 | 1 | 1 | 0 | 110 | . | .
O=C(Cc1ccc(Nc2nc3ccc(Br)cc3[nH]2)cc1)NCCc1cccs1 | 7 | 6 | 8.9* | 0 | 1 | 105 | 14 | 9.5*
N#Cc1ccc2nc(-c3ccc(CN4CCC5(CC4)CNc4ccccc45)cc3)c(-c3ccccc3)nc2c1 | -16 | . | 4 | 0 | 11 | . | . | .
O=C(NCCn1cc(SCc2ccccc2)c2ccccc21)c1ccccc1F | 16 | 4 | 10* | 0 | 3 | 96 | 12 | 9.2*
COc1cc2c(cc1NC(=O)COC(=O)[C@@H](NS(=O)(=O)c1ccccc1)C(C)C)oc1ccccc12 | 19 | -30 | 11* | -14 | 16 | 98 | -5 | 5
Cc1ccc(NC(=S)Nc2ccc(Br)cc2)cc1 | 9 | 44 | 2 | 1 | 5 | 104 | . | .
O=C(CSc1nnc(-c2ccccn2)n1-c1ccccc1)c1ccc2c(c1)OCO2 | 2 | . | 2 | -1 | 4 | . | . | .
CC(C)(C)S(=O)N1Cc2cn(Cc3ccccc3)c(=O)cc2[C@@H]1CCO (stereo not given in full) | -24 | 0 | -7 | 1 | 3 | 92 | . | .
COc1cc(CNC(=O)c2cccc(COc3ccc(Cl)cc3)c2)cc(OC)c1 | 17 | 9 | 8.7* | 0 | 8 | 107 | 24* | 11*
O=C(/C=C/c1ccc(S(=O)(=O)NCc2ccco2)cc1)NCc1ccccc1Cl | 17 | 0 | 9.9* | 0 | 7 | 97 | 0 | 4
Nc1nc(C(c2ccccc2)c2ccccc2)cs1 | 20 | 2 | 8.7* | 0 | 1 | . | 6 | 4
COCC(=O)N1C[C@H]2CON(C)[C@H]2C[C@H]1c1cccc(-c2cc(Cl)cc(Cl)c2)c1 | -6 | . | -5 | 1 | 6 | . | . | .
COc1ccccc1CCc1nnc(CCC(=O)NCC(C)Oc2cccnc2)o1 (stereo not given) | -5 | 2 | -2 | 0 | -10 | 108 | . | .
O=C(Nc1ccccc1)C1C2CCC3C(CCC21)C3(Cl)Cl (stereo not given) | 13 | 1 | 8.8* | 1 | 5 | 108 | 13 | 9.6*
SMILES | ADAM10 inh | MPTP block | ADAM17 inh | proKLK7 act | rCAG RNA binder | Pemphigus Ab inh | ADAM10 counter | ADAM17 confirm
C#CCOCCOCCOCCNc1nc(N2CCN(C(=O)[C@H]([C@@H](C)CC)n3cc([C@@H](N)CC(C)C)nn3)CC2)nc(N2CCN(C(=O)[C@H](CCCCN)n3cc([C@@H](N)CC(C)C)nn3)CC2)n1 | . | . | . | . | . | 107 | . | .
COc1cc2[nH]c3c(=O)n(CCN(C(C)C)C(C)C)cnc3c2cc1OC | -223 | 0 | -76 | 6 | -4 | . | . | .
COC(=O)c1ccc(COC(=O)CSCC(=O)Nc2ccc(C)cc2C)cc1 | 6 | 0 | 1 | 0 | -3 | 106 | . | .
O=C(c1ccncc1)N(c1ccc2oc3c(c2c1)CCCC3)S(=O)(=O)c1ccc(F)cc1 | 17 | 3 | 8.8* | 0 | 1 | 102 | 9 | 7
CCOC(=O)CNc1c(-c2ccc(OC)cc2)nc2ccc(Cl)cn12 | -86 | 0 | -25 | 7 | -1 | 102 | . | .
CC(CNC(=O)[C@@H](Cc1ccccc1)NC(=O)[C@H]1O[C@@H](n2ccc(=O)[nH]c2=O)[C@H](O)[C@@H]1O)c1ccccc1 (stereo not given in full) | -5 | . | -2 | 0 | 1 | . | . | .
O=C(CCCC(=O)OCC(=O)c1cccs1)Nc1ccc(Oc2ccccc2)cc1 | 9 | -5 | 8.9* | 0 | 7 | 109 | 10 | 5
COC(=O)[C@]12C[C@H](CC(=O)NCCCCc3ccccc3)C(=O)N(Cc3ccc4c(c3)OCO4)C1=C[C@H](COCc1ccccc1)O[C@@H]2C | 11 | . | 3 | 1 | 7 | . | . | .
COc1cc(NC(=O)c2ccc3c(c2)C(=O)N(CCC(C)C)C3=O)c(C(=O)O)cc1OC | 1 | 1 | 0 | -1 | 6 | 108 | . | .
Cc1ccc(S(=O)(=O)N2CCN(c3ccc(C(F)(F)F)cc3[N+](=O)[O-])CC2)cc1 | 18 | 6 | 10* | -1 | 0 | 67* | 22* | 11*
OCCn1c(CSc2nnc(-c3ccco3)n2-c2ccccc2)nc2ccc(Cl)cc21 | -11 | 1 | 11* | 0 | 10 | . | -16 | -3
CCCCC(=O)NC(c1cccc([N+](=O)[O-])c1)c1ccc2cccnc2c1O (stereo not given) | 18 | 2 | 9.6* | 0 | 11 | 108 | 25* | 17*
Cc1ccc(N(CC(=O)Nc2cc(Cl)ccc2Oc2ccccc2)S(C)(=O)=O)c(C)c1 | 16 | 2 | 13* | 1 | 11 | 105 | 41* | 22*
